From PubChem BioAssay (EPA / NIEHS) come the findings set out here.

In general, AC50 refers to the concentration giving half of the maximal activity seen.

Activity calls are given as the source filed them. Rule for the calls: active = hit-call score of the fitted dose curve at least 0.9, where 1 is the maximum; inactive = score below 0.9.

One assay in a line: CCTE_Shafer_MEA_acute_per_network_burst_spike_number_std: CCTE's Neural Acute Assay for Standard Deviation of Number of Spikes in a Network Burst, Shafer Lab (AID 2284020).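 Note: fitted for decrease in spike-number SD versus DMSO so actives lower it.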 The gist of the method: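 Rat cortical cultures, DIV 13/15, 37 C; 20-min stabilisation, 40-min baseline, compound 0.03-40 uM, 40-min re-record. Spikes detected at 8x rms noise (300-5000 Hz band-pass). Readout: % change from baseline in per-burst spike-number SD.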
Regarding `CCC(C)(C)c1ccc(O)cc1`, the AC50 is 8.27 µM (active).
For `[N-]=[N+]=[N-]`, the compound was called inactive.
Turning to `Nc1ccc2ccccc2c1`, the outcome was inactive.
On to `ClC1=C(Cl)C2(Cl)C3C(Cl)C(Cl)CC3C1(Cl)C2(Cl)Cl` (centres undefined), for which the call was inactive.
Regarding `CCOP(=S)(Oc1ccc([N+](=O)[O-])cc1)c1ccccc1` (centres undefined), the call was inactive.
`CC(C)(C)c1ccccc1OP(=O)(Oc1ccccc1)Oc1ccccc1`: the concentration at half-maximal activity (AC50) is 5 µM (active).
Consider `ClC(Cl)(Cl)c1ccccc1`, for which the result was inactive.
Still for that read-out and setting: under `COP(=O)(CCC(=O)NCO)OC` stands “inactive”.
Same read-out and setting: under `COCCOCCO` stands “inactive”.
Still for that read-out and setting: under `CC(Cl)(Cl)C(=O)O` stands “inactive”; under `CCC1(c2ccccc2)C(=O)N=C(O)NC1=O` (centres undefined), “inactive”; under `Cc1ccc(N)cc1N`, “inactive”.
With `O=C(O)C1C(C(=O)O)C2(Cl)C(Cl)=C(Cl)C1(Cl)C2(Cl)Cl` (centres undefined), the result was inactive.
`CCCCC(CC)COP(=O)(Oc1ccccc1)Oc1ccccc1` (centres undefined): the compound was called inactive.
Consider `CCOc1ccc(C(C)(C)COCc2cccc(Oc3ccccc3)c2)cc1`, for which the call was inactive.
Turning to `c1ccc2c(c1)Nc1ccccc1S2`, the AC50 was 27.3 µM (active).

Another assay can be described thus: CCTE_Shafer_MEA_acute_per_network_burst_electrodes_number_mean: CCTE's Neural Acute Assay for Mean Number of Electrodes in a Network Burst, Shafer Lab (AID 2284021).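 Note: curves fitted for decreases only so hits reduce electrodes per burst.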 The gist of the method:
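Percent change from baseline was computed as mean electrode count per network burst, comparing 40 min recordings before and during compound (0.03-40 uM) exposure. Cultures were rat cortical neurons at DIV 13 or 15, recorded on MEAs at 37 C with an adaptive 8x rms threshold.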
Regarding `[N-]=[N+]=[N-]`, the result was inactive.
The same measure, in the same setting: under `Nc1ccc2ccccc2c1` stands “inactive”; under `ClC1=C(Cl)C2(Cl)C3C(Cl)C(Cl)CC3C1(Cl)C2(Cl)Cl` (centres undefined), “inactive”.
Same read-out and setting: under `CCOP(=S)(Oc1ccc([N+](=O)[O-])cc1)c1ccccc1` (centres undefined) stands “inactive”.
In the case of `CC(C)(C)c1ccccc1OP(=O)(Oc1ccccc1)Oc1ccccc1`, the AC50 was 5 µM (active).
Regarding `ClC(Cl)(Cl)c1ccccc1`, the compound was called inactive.
As for `COP(=O)(CCC(=O)NCO)OC`, the outcome was inactive.
Same read-out and setting: under `COCCOCCO` stands “inactive”; under `CC(Cl)(Cl)C(=O)O`, “inactive”.
In the case of `CCC1(c2ccccc2)C(=O)N=C(O)NC1=O` (centres undefined), the call was inactive.
Same read-out and setting: for `Cc1ccc(N)cc1N` the value was “inactive”; for `O=C(O)C1C(C(=O)O)C2(Cl)C(Cl)=C(Cl)C1(Cl)C2(Cl)Cl` (centres undefined), “inactive”.
`CCCCC(CC)COP(=O)(Oc1ccccc1)Oc1ccccc1` (centres undefined): the outcome was inactive.
Regarding `CCOc1ccc(C(C)(C)COCc2cccc(Oc3ccccc3)c2)cc1`, the call was inactive.
Regarding `c1ccc2c(c1)Nc1ccccc1S2`, the AC50 is 7.45 µM (active).

A further assay is described as follows: CCTE_Shafer_MEA_acute_network_burst_percentage: CCTE's Neural Acute Assay for Percentage of Network Bursts, Shafer Lab (AID 2284022).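 Note: curves fitted for loss so actives lower network burst percentage.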 The gist of the method:
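Network burst percentage (spikes in network bursts divided by total spikes) recorded at 37 C over 40 min baseline and 40 min after compound, 0.03-40 uM, in rat cortical cultures at DIV 13 or 15. Analysed as percent change from baseline versus DMSO.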
Take `CCC(C)(C)c1ccc(O)cc1`: the compound was classed as inactive.
Turning to `[N-]=[N+]=[N-]`, the compound was called inactive.
`Nc1ccc2ccccc2c1`: the result was inactive.
For the compound `ClC1=C(Cl)C2(Cl)C3C(Cl)C(Cl)CC3C1(Cl)C2(Cl)Cl` (centres undefined), the AC50 is 33.8 µM (active).
Consider `CCOP(=S)(Oc1ccc([N+](=O)[O-])cc1)c1ccccc1` (centres undefined), for which the outcome was inactive.
For `CC(C)(C)c1ccccc1OP(=O)(Oc1ccccc1)Oc1ccccc1`, the AC50 is 7.61 µM (active).
Regarding `ClC(Cl)(Cl)c1ccccc1`, the call was inactive.
Same read-out and setting: under `COP(=O)(CCC(=O)NCO)OC` stands “inactive”.
`COCCOCCO`: the compound was classed as inactive.
As to `CC(Cl)(Cl)C(=O)O`, the result was inactive.
For `CCC1(c2ccccc2)C(=O)N=C(O)NC1=O` (centres undefined), the result was inactive.
The same measure, in the same setting: under `Cc1ccc(N)cc1N` stands “inactive”; under `O=C(O)C1C(C(=O)O)C2(Cl)C(Cl)=C(Cl)C1(Cl)C2(Cl)Cl` (centres undefined), “inactive”; under `CCCCC(CC)COP(=O)(Oc1ccccc1)Oc1ccccc1` (centres undefined), “inactive”.
Turning to `CCOc1ccc(C(C)(C)COCc2cccc(Oc3ccccc3)c2)cc1`, the half-maximal activity concentration (AC50) is 23.8 µM (active).
For the compound `c1ccc2c(c1)Nc1ccccc1S2`, the AC50 is 20 µM (active).

The nature of a further assay: CCTE_Shafer_MEA_acute_cross_correlation_area: CCTE's Neural Acute Assay for Area of Cross Correlation, Shafer Lab (AID 2284024).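 Note: rat primary cortical neuron networks on 48-well MEA at DIV 13 or 15 with 40 min exposure; area under pooled inter-electrode spike cross-correlation near zero lag as percent change from own baseline; curves fitted for loss of cross-correlation area so actives lower synchrony.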 The method, boiled down: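 Percent change in well-wide cross-correlation area (window around zero lag) between 40 min baseline and 40 min post-compound recordings, 37 C; rat cortical cultures on MEA at DIV 13 or 15, dosed 0.03-40 uM, wells needing >/= 10 active electrodes.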
With `CCC(C)(C)c1ccc(O)cc1`, the compound was classed as inactive.
With `[N-]=[N+]=[N-]`, the result was inactive.
The same measure, in the same setting: for `Nc1ccc2ccccc2c1` the value was “inactive”.
Same read-out and setting: for `ClC1=C(Cl)C2(Cl)C3C(Cl)C(Cl)CC3C1(Cl)C2(Cl)Cl` (centres undefined) the value was “inactive”; for `CCOP(=S)(Oc1ccc([N+](=O)[O-])cc1)c1ccccc1` (centres undefined), “inactive”.
Still for that read-out and setting: under `CC(C)(C)c1ccccc1OP(=O)(Oc1ccccc1)Oc1ccccc1` stands “inactive”; under `ClC(Cl)(Cl)c1ccccc1`, “inactive”.
Consider `COP(=O)(CCC(=O)NCO)OC`, for which the compound was called inactive.
Still for that read-out and setting: under `COCCOCCO` stands “inactive”.
Consider `CC(Cl)(Cl)C(=O)O`, for which the compound was classed as inactive.
On to `CCC1(c2ccccc2)C(=O)N=C(O)NC1=O` (centres undefined), for which the result was inactive.
Regarding `Cc1ccc(N)cc1N`, the outcome was inactive.
`O=C(O)C1C(C(=O)O)C2(Cl)C(Cl)=C(Cl)C1(Cl)C2(Cl)Cl` (centres undefined): the compound was called inactive.
With `CCCCC(CC)COP(=O)(Oc1ccccc1)Oc1ccccc1` (centres undefined), the compound was classed as inactive.
Turning to `CCOc1ccc(C(C)(C)COCc2cccc(Oc3ccccc3)c2)cc1`, the result was inactive.
Same read-out and setting: for `c1ccc2c(c1)Nc1ccccc1S2` the value was “inactive”.

Another assay in a line: CCTE_Shafer_MEA_acute_cross_correlation_HWHM: CCTE's Neural Acute Assay for Cross Correlation at Half Width at Half Maximum, Shafer Lab (AID 2284026).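 For outcome: spontaneous network firing of rat primary cortical neurons on multiwell microelectrode arrays.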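 Note: percent change per well from pre-dose baseline in spike cross-correlogram half width; hits are a decrease in cross-correlogram half width relative to DMSO.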 The method, boiled down: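 Per-well percent change in cross-correlogram half width at half maximum, derived from 40-min recordings before and after compound (0.03-40 uM) at 37 C. Cultures were rat cortical neurons, DIV 13 or 15, with adaptive spike detection at 8x rms.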
In the case of `CCC(C)(C)c1ccc(O)cc1`, the concentration at half-maximal activity (AC50) is 9.35 µM (active).
Consider `[N-]=[N+]=[N-]`, for which the result was inactive.
For the compound `Nc1ccc2ccccc2c1`, the result was inactive.
In the case of `ClC1=C(Cl)C2(Cl)C3C(Cl)C(Cl)CC3C1(Cl)C2(Cl)Cl` (centres undefined), the concentration at half-maximal activity (AC50) is 4.29 µM (active).
As for `CCOP(=S)(Oc1ccc([N+](=O)[O-])cc1)c1ccccc1` (centres undefined), the compound was called inactive.
On to `CC(C)(C)c1ccccc1OP(=O)(Oc1ccccc1)Oc1ccccc1`, for which the AC50 is 8.14 µM (active).
With `ClC(Cl)(Cl)c1ccccc1`, the outcome was inactive.
On to `COP(=O)(CCC(=O)NCO)OC`, for which the result was inactive.
In the case of `COCCOCCO`, the result was inactive.
The same measure, in the same setting: for `CC(Cl)(Cl)C(=O)O` the value was “inactive”.
On the same count and under the same terms, under `CCC1(c2ccccc2)C(=O)N=C(O)NC1=O` (centres undefined) stands “inactive”; under `Cc1ccc(N)cc1N`, “inactive”; under `O=C(O)C1C(C(=O)O)C2(Cl)C(Cl)=C(Cl)C1(Cl)C2(Cl)Cl` (centres undefined), “inactive”.
As to `CCCCC(CC)COP(=O)(Oc1ccccc1)Oc1ccccc1` (centres undefined), the half-maximal activity concentration (AC50) is 10.3 µM (active).
As for `CCOc1ccc(C(C)(C)COCc2cccc(Oc3ccccc3)c2)cc1`, the result was inactive.
In the case of `c1ccc2c(c1)Nc1ccccc1S2`, the AC50 is 36.9 µM (active).
